The values that follow come from ChEMBL document CHEMBL4513216, “Probing the Open Global Health Chemical Diversity Library for Multistage-Active Starting Points for Next-Generation Antimalarials” (ACS Infect Dis, 2020).

The campaign covered roughly 69,000 compounds. About 8,600 (12%) showed an effect of 50% or more. The entries come from a sample that favours strong results as a whole.

This test deals with Plasmodium berghei. As to the kind of experiment: Screen against P. berghei liver stage (PbLuc), transformed with Luciferase, at 10uM. The format is functional, HepG2. Particulars: tested at 10 uM.
In the case of `Cn1cc(CN2CCC3(CCCN3S(C)(=O)=O)CC2)cn1`, the INHIBITION is on record as 53.5%. Take `CS(=O)(=O)N1CCC(Oc2ccc(C(=O)N3CCSCC3)cc2Cl)CC1`: the INHIBITION came to 63.3%.

Turning to `CCN(CC(=O)NC(C)C)S(=O)(=O)N1CCCCCC1`, the INHIBITION was -12.6%. Take `CNC(=O)[C@H]1CC[C@@H]2[C@@H](CCN2c2ncccn2)O1`: the INHIBITION is given as 47.5%. As to `Cc1cccc(CN2CCCC(c3nccs3)C2)n1` (stereo not given), the INHIBITION was determined as 43.6%.

For `COCCOC1CCN(C(=O)NCc2cc(C)oc2C)CC1`, the INHIBITION is on record as 53.7%. Consider `Cc1cc(CN2CCCC2c2noc(C3CC3)n2)c2ccccc2n1` (stereo not given), for which the INHIBITION amounted to 64.5%. Then `CN(C(=O)CN1CCOC(Cn2cccn2)C1)c1nccs1` (stereo not given), with 52.1%; and `Cc1nnc(NCCC(=O)NCc2ccccc2)c(C#N)c1C`, with 12.3%. The same measure for `O=C(O)C1(O)CCN(c2ccnc3c(C(F)(F)F)cccc23)CC1`: -48.4%; for `Cc1nc(-c2c(-c3ccccc3)ncn2CCCN2CCOCC2)c[nH]1`: 27.6%; for `Cc1c(C2CCCN(C(=O)OC(C)(C)C)C2)n2c(nc1=O)CCC2` (stereo not given): 13.5%. For the molecule `Cc1cnc(C(=O)N2Cc3ncn(C)c3C(COCC(C)C)C2)cn1` (stereo not given), the INHIBITION was 43%. The same measure for `Cc1nocc1C(=O)N1CCCC2(CCN(c3cnn(C)c3)C2=O)C1` (stereo not given): 38.5%. Take `CC(C)CNC(=O)c1c(-n2cnnn2)sc2c1CCC2`: the INHIBITION is recorded as 14.2%. The same measure for `Cc1cc(NC(=O)CC2(Cn3cnnn3)CCCCC2)nn1C`: 39.1%; for `Cn1ncc2c(N[C@@H]3C[C@H]4CC[C@@H]3C4)nc(-c3ccncc3)nc21`: 35.1%; for `CCc1nc(C2CCCN2CC(=O)Nc2cc(C)on2)no1` (stereo not given): 22.3%.

With `CC(C)Cc1cc(C(=O)O)nc2[nH]c(=O)[nH]c(=O)c12`, the INHIBITION is recorded as 41.2%. For the molecule `Cc1cccc(C(=O)N2C[C@@H]3CC[C@H](Oc4cccc(F)c4)[C@@H]3C2)n1`, the INHIBITION is recorded as 25.6%. In the case of `CC(C)n1cc(C(=O)NCCCc2csc(N)n2)cn1`, the INHIBITION is recorded as 69.1%. Turning to `Cc1ccc(CN2CCc3onc(COc4cccnc4)c3C2)s1`, the INHIBITION came to 27.6%. `Cc1csc(N2CCCN(C(=O)c3c(C)noc3C)CC2)n1`: the INHIBITION worked out at -19.6%. The same measure for `Cc1nnn2c1COC(CNCc1nccs1)C2` (stereo not given): -3.24%. In the case of `N#Cc1ccc(CN2CCc3sccc3C2)c(F)c1`, the INHIBITION turned out to be 4.95%. On to `c1cc2cc[nH]c2c(CC2CN(Cc3cncs3)C2)n1`, for which the INHIBITION was -0.232%.

Turning to `CC(C)[C@H]1CN(Cc2ccccn2)C[C@@H]1NC(=O)CC1CCC1`, the INHIBITION amounted to 41.8%. On to `Cc1cccnc1NCCNC(=O)C1CCN(C(=O)N(C)C)CC1`, for which the INHIBITION is 50.2%.

Consider `COCCC(=O)Nc1cc(CC(C)(C)C)n[nH]1`, for which the INHIBITION was found to be -28.6%.

Turning to `Cn1ccnc1C(O)c1ccccc1N1CCN(Cc2cccs2)CC1` (stereo not given), the INHIBITION stood at 15.605%.

For the molecule `CN1CCN(C(=O)NC2CC2)Cc2cccnc21`, the INHIBITION was determined as 0.547%. In the case of `Cc1nc(N2CCN(C)CC2)ncc1C(=O)N1CCN(C)CC1`, the INHIBITION was 23%. Then `Cc1csc(C(C)(C)NCc2ncc(-c3ccc(F)cc3)o2)n1`, with -46.4%; and `CC(C)n1nc2c(cc1=O)CN(c1ncnc3ccccc13)CC2`, with 94.5%. As to `CN1CCOC(CN(C(=O)CCCn2cccn2)c2nccs2)C1` (stereo not given), the INHIBITION was -14.6%.

Consider `CC1(C)CN(C(=O)c2cc(F)cc3[nH]cnc23)CCS1`, for which the INHIBITION is listed as 10.2%. With `CS(=O)(=O)c1ccc(NC(=O)NC2(c3ccccc3)CCC2)cc1`, the INHIBITION is listed as 36.7%. Regarding `Cc1ncc(C(=O)NCCNc2ncnc3sccc23)s1`, the INHIBITION was determined as 77.1%. Consider `O=C(c1ccnn1COc1ccc(Cl)cc1)N1CCCC1`, for which the INHIBITION is given as 1.45%. As for `Cc1noc([C@H]2C[C@H]3OCC[C@H]3N(Cc3scnc3C)C2)n1`, the INHIBITION is listed as 0.777%. Then `COCCN1CCC(CNc2nc3ccccc3o2)CC1`, with 61%; and `CNc1cc(CNC(=O)c2ccncc2)nc(-c2ccncc2)n1`, with 4.08%. The same measure for `Cc1ccc(CN2CCN(Cc3ccncc3)[C@@H]3CS(=O)(=O)C[C@@H]32)cc1`: 36.7%; for `Cc1ncc(CN2CCN(c3ccc4nncn4n3)C(C)C2)s1` (stereo not given): 8.64%. The same measure for `CC(C)(C)c1n[nH]cc1CNCC1CCN(C2CC2)C1` (stereo not given): 26.3%. Take `CCc1ccsc1C(=O)NC(C#N)CC` (stereo not given): the INHIBITION was determined as 30.9%. Take `COc1ccc(OC)c(CNc2nnc(C(C)(C)C)o2)c1`: the INHIBITION was -10.9%. Turning to `Cc1ccc(CN2CCc3onc(C(=O)N4CCCC4)c3C2)o1`, the INHIBITION turned out to be 23.6%. Take `CCCS(=O)(=O)N1C[C@@H](c2ccccc2)[C@@]2(CCNC2=O)C1`: the INHIBITION was found to be 53.9%. Then `CNC(=O)CN1CC[C@H]2CN(C(=O)c3ccccc3C)C[C@H]2C1`, with -28%.

As to `COc1cc(CNCCn2ccnc2)cc2c1OCO2`, the INHIBITION is 17.4%. As for `CN1CCN(Cc2cccnc2)C(=O)C12CCN(Cc1ccco1)CC2`, the INHIBITION was 32.1%. The same measure for `CN(CC(O)C(F)(F)F)C(=O)Nc1cccc(Cn2cccn2)c1` (stereo not given): 13.8%; for `CC(C)CNC(=O)COc1cccc[n+]1[O-]`: -12.1%.

As to `Cc1ccc(S(=O)(=O)NCC2CNCCOC2)cc1Cl` (stereo not given), the INHIBITION amounted to -95.7%. The same measure for `Cc1ccc(CN2CC[C@H]3CO[C@H](CN(C)Cc4ccco4)[C@H]3C2)s1`: 18.7%. For the molecule `Cn1c(CN2CCOCC2)cc(=O)c(O)c1CN1CCCCC1`, the INHIBITION came out at 30.2%. Turning to `Cc1nc(C)c(C(=O)Nc2ccc(-c3nnc(N(C)C)o3)cc2)o1`, the INHIBITION is 6.02%.

In the case of `c1cncc(-c2nnc([C@H]3CCN(CC4CC4)C3)o2)c1`, the INHIBITION amounted to 67.8%. As for `CC(C)COCC(NC(=O)c1ccccn1)c1ccco1` (stereo not given), the INHIBITION is recorded as 8.25%.

With `O=C(NC1CC1)C1CCN(c2nc3nc[nH]c(=O)c3s2)CC1`, the INHIBITION is 50.2%. On to `O[C@@H]1CN(Cc2cnccn2)C[C@H]1Oc1ccccc1`, for which the INHIBITION was -10.5%. Turning to `COc1ncccc1NC(=O)NC1CCCN(c2ncccn2)C1` (stereo not given), the INHIBITION is recorded as -19.9%. As for `CCN(CC)C(=O)c1ccc(-c2ccsc2)nc1C`, the INHIBITION was -6.53%. Turning to `O=C1NC2(CCCN(C(=O)CCn3cccn3)C2)Oc2ccccc21` (stereo not given), the INHIBITION is listed as 10.385%. Then `CC(c1cccnc1)N1CCN(CCCC#N)CC1` (stereo not given), with 41.4%; and `c1cc(C2CCN(c3cncnc3)CC2)ccn1`, with 39.6%; and `Cc1ccc(Cl)cc1-n1nnnc1C1(N2CCCC2)CCCCC1`, with 63.9%. As for `CCc1ccc(NS(=O)(=O)C=c2[nH]c(=O)n3cccc3c2=O)cc1`, the INHIBITION is reported as -101%. Then `CN(C)CC1CN(CCOc2cccc(C#N)c2)CCO1` (stereo not given), with 41.4%; and `O=C1[C@@H]2CN(c3ncnc4[nH]ccc34)C[C@]2(C(=O)O)CN1CC1CC1`, with 36.6%. In the case of `Cc1ccc(-c2cc(C)nc(C3CCCN3S(C)(=O)=O)n2)cc1` (stereo not given), the INHIBITION was found to be -70.8%. With `CCn1ncc(-c2cc(C(F)F)nc3sc(C(N)=O)c(N)c23)c1C`, the INHIBITION stood at 64.8%.

Take `Cc1nc(O)cc(CCNC(=O)c2ccccc2N2CCCC2)n1`: the INHIBITION is on record as 18.5%. Turning to `Cc1ncc(C(=O)N2CCCC2c2c(C)nn(C)c2C)s1` (stereo not given), the INHIBITION is recorded as 23.2%. With `CCn1cc(CN2CCCC(CO)(CCc3ccccc3)C2)c(C)n1` (stereo not given), the INHIBITION is listed as 53.1%. Turning to `COC[C@@]12CCC[C@@H]1CN(C(=O)CN(C)C)C2`, the INHIBITION is 56.4%. For the molecule `COc1ccc(CN2CCSCC2)c(OC)c1`, the INHIBITION was 33.1%. Turning to `N#Cc1cc(NC(=O)c2ccncc2)ccc1N1CCC(O)CC1`, the INHIBITION amounted to 62.3%. In the case of `Cc1ccc(SCCCNC(=O)c2cn(C3CCC(N)CC3)nn2)cc1` (stereo not given), the INHIBITION stood at -164%. As to `O=C(Cc1ccccc1)NCc1ccc(-c2ccccc2C(=O)O)cn1`, the INHIBITION turned out to be 50.3%. The same measure for `Cc1nnc2ccc(OCCNS(=O)(=O)c3cccs3)nn12`: 3.13%. `CCn1c(SCC(=O)N2CCCC2)nc2cc(C)[nH]c2c1=O`: the INHIBITION worked out at 40%. Regarding `Cc1nn(C)c(C)c1NC(=O)CN1CCOC(Cn2cccn2)C1` (stereo not given), the INHIBITION worked out at 47.1%.

As for `O=C1CC2(CCN(Cc3cccs3)C2)CN1c1cccc(F)c1` (stereo not given), the INHIBITION was determined as 59.2%.

With `Cc1ccc(S(=O)(=O)N2Cc3c(CN(C)C)nn(C)c3C2)cc1`, the INHIBITION was found to be 0.542%. Regarding `c1ccc(CCNCC2Cn3nncc3CO2)cc1` (stereo not given), the INHIBITION is listed as 33%. As to `Cc1noc(C)c1CN1CC[C@H]2C[C@@H](c3ccncn3)O[C@@H]2C1`, the INHIBITION was determined as 21.6%. As for `CCCn1nccc1C(=O)Nc1nc(C)c(C)s1`, the INHIBITION was found to be -9.44%. As for `CN(C)C(=O)N1CCN(c2ccc3ccc(C(=O)NC4CC4)cn23)CC1`, the INHIBITION is on record as -14.7%.

For `Cc1cc(C(=O)N2CCCC(n3cncn3)C2)no1` (stereo not given), the INHIBITION is listed as 11.235%. For the molecule `O=C(C[S+]([O-])Cc1c(F)cccc1Cl)N1CCc2sccc2C1` (stereo not given), the INHIBITION is given as -10.9%. Take `CC(=O)Nc1cccc2c1ccn2CC(=O)NC(C)C`: the INHIBITION turned out to be 22%. `Cc1cn(-c2ccccc2)nc1NS(=O)(=O)c1cc(C(=O)O)ccc1Cl`: the INHIBITION is listed as 25.4%.

Regarding `CCOc1nnc(CN(CC)CC(=O)NC(C)C)s1`, the INHIBITION is reported as 39.9%.

Turning to `CCc1cc(O)n2nc(C3CCN(C(=O)c4cccnc4)CC3)cc2n1`, the INHIBITION turned out to be 13.3%. For the molecule `Cc1ccc(O)c(CNc2cccc(CN3CCN(C)CC3)c2)n1`, the INHIBITION turned out to be 13.9%. In the case of `COc1ccc2c(c1)c(-c1nc(C)ncc1CN)cn2C`, the INHIBITION amounted to 27.6%. On to `COCCC1(CO)CCCN(C(=O)c2cccnc2O)C1` (stereo not given), for which the INHIBITION is recorded as 56.3%. `CO[C@H]1C[C@@H](O)C12CCN(CCCOc1ccc(C(N)=O)cc1)CC2`: the INHIBITION came out at 33.7%.

Take `N#CCSCCCN1CCN(C(=O)c2ccccc2F)CC1`: the INHIBITION is 69.7%. Take `Cc1cc(C)c(CNC(=O)N2CCN(c3ccccn3)CC2)c(=O)[nH]1`: the INHIBITION is given as 9.4%. Consider `O=C1CO[C@@H]2CN(CC3CCOC3)C[C@H]2N1Cc1cccc(F)c1` (stereo not given in full), for which the INHIBITION was found to be 27.6%. Take `CS(=O)(=O)CCn1ccc(NC(=O)c2c(F)cccc2F)n1`: the INHIBITION is on record as 46.1%.

Turning to `COCCC(=O)NCCn1nc(C2CCNC2)c2cccnc21` (stereo not given), the INHIBITION worked out at 5.11%. Then `c1ccc(OCCCN2CCOC(CNc3cccnn3)C2)cc1` (stereo not given), with -65.3%; and `CNC(=O)c1cn[nH]c1C1CCN(Cc2cccc(C)c2OC)C1` (stereo not given), with 6.32%; and `COc1ccccc1OCCNC(=O)CN1CCN(C)CC1C` (stereo not given), with 16.657%.

On to `CC(C)Nc1ncnc2c1CCN(C(=O)NCc1cccc(F)c1)CC2`, for which the INHIBITION worked out at 51.2%. Turning to `O=C1[C@H]2CN(S(=O)(=O)C3CC3)C[C@H]2CN1Cc1cccnc1`, the INHIBITION is reported as 15.4%.
